# Several values for one entry are separate records, joined by “and”; a condition that tells them apart may be missing. Equal values may be shown once. Over roughly 5,300 compounds, “PER2::LUC luminescence relative to vehicle control” has its median near 0.96; the highest 2% begin near 1.3. What follows is part of a selection rich in the highest values, with near analogues and random picks from the rest.
# Test system: mPer2Luc MEF
# Test: PER2::LUC luminescence relative to vehicle control (fold of vehicle); higher = higher PER2::LUC reporter signal
# Details: 10 µM
# How it was run: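 The value is PER2::LUC luminescence expressed as fold of vehicle control. Mouse embryonic fibroblasts carrying the mPer2Luc reporter were seeded at ~3000 cells per well in 384-well plates and grown in DMEM with 10% FBS at 37 °C and 5% CO2. Compounds from commercial libraries were added at 10 μM 48 h after seeding, and luminescence was read with the ONE-Glo luciferase assay system 24 h and 30 h after treatment, followed by an alamarBlue viability assay.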
Compound,PER2::LUC luminescence (time after treatment 24 h),PER2::LUC luminescence (time after treatment 30 h)
C=CC(=O)c1ccc(CCCCCC)cc1,1.02,0.845
NC1(C(=O)O)C[C@@H](C(=O)O)[C@H](C(=O)O)C1 (racemic),0.98,0.892
COc1ccc([C@@H]2OC[C@@H]3[C@H]2CO[C@H]3c2ccc(OC)c(OC)c2)cc1OC,1.05,1.07
CC1=CC(=O)CC(C)(C)C1(O)/C=C/C(C)=C\C(=O)O (racemic),1.01,1.02
COc1ccc(-c2coc3c(O)c(O)c(OC)cc3c2=O)cc1,1.31,1.23
COc1cc(-c2coc3cc(OC)c(OC)c(OC)c3c2=O)cc(OC)c1OC,0.972,0.969
COc1cccc2oc(-c3ccccc3)cc(=O)c12,1.41,1.43
CC(=O)NC[C@H]1CN(c2ccc(-c3ccc(CNCc4cnn[nH]4)cc3)c(F)c2)C(=O)O1,1.03,1.09
COc1cc2ncnc(Nc3cccc(Cl)c3)c2cc1OC,0.991 and 0.715,0.978 and 0.705
CCOC(=O)c1ccc(N(C)c2csc(-c3ccccc3)n2)cc1,1.19,1.58
COc1ccc2[nH]c([S+]([O-])Cc3ncc(C)c(OC)c3C)nc2c1 (stereo not drawn),0.886,1.08
CNC(=S)NCCSCc1[nH]cnc1C,1.06,1.06
NC(=O)c1ccc2nc(-c3ccc(Oc4ccc(Cl)cc4)cc3)[nH]c2c1,1.29,1.16
c1ccc2[nH]c(-c3cscn3)nc2c1,1.41,1.35
O=C1/C(=C/c2cccs2)CC/C1=C\c1cccs1,1.07,1.01
C[C@H](NC(=O)CNC(=O)[C@@H](NC(=O)[C@H](Cc1ccccc1)NC(=O)CNC(=O)CNC(=O)[C@@H](N)Cc1ccccc1)[C@@H](C)O)C(=O)N[C@@H](CCCN=C(N)N)C(=O)N[C@@H](CCCCN)C(=O)N[C@@H](CO)C(=O)N[C@@H](C)C(=O)N[C@@H](CCCN=C(N)N)C(=O)N[C@@H](CCCCN)C(N)=O,1.02,0.922
CCCCC/C=C\C[C@@H](O)/C=C/c1cccc(C[C@@H](O)CCCCO)n1,1.07,0.841
CNc1ncnc2c1ncn2[C@@H]1O[C@H](CO)[C@@H](O)[C@H]1O,0.974,1.04
CCOC(=O)c1cc(OC)c(OC)cc1NC(=O)c1cc(OC)c(OC)c(OC)c1,1.08,1.16
CCCC(=O)OCc1ccc(OC(=O)/C=C(C)/C=C/C=C(C)/C=C/C2=C(C)CCCC2(C)C)cc1,1.02,1.16

Compound,PER2::LUC luminescence (time after treatment 24 h),PER2::LUC luminescence (time after treatment 30 h)
CCCCC/C=C\CCC(=O)N[C@H]1[C@H](Oc2c3cc4cc2Oc2ccc(cc2Cl)[C@@H](O[C@@H]2O[C@H](CO)[C@@H](O)[C@H](O)[C@H]2NC(C)=O)[C@@H]2NC(=O)[C@H](NC(=O)[C@@H]4NC(=O)[C@H]4NC(=O)[C@@H](Cc5ccc(c(Cl)c5)O3)NC(=O)[C@H](N)c3ccc(O)c(c3)Oc3cc(O)cc4c3)c3ccc(O)c(c3)-c3c(O[C@H]4O[C@H](CO)[C@@H](O)[C@H](O)[C@@H]4O)cc(O)cc3[C@@H](C(=O)O)NC2=O)O[C@H](CO)[C@@H](O)[C@@H]1O,0.886,0.953
COc1ccc2oc(-c3ccccc3OC)cc(=O)c2c1,1.38,1.61
COc1ccc2c(=O)c(-c3ccc(O)cc3)coc2c1,1.39,1.62
O=C(O)c1cccc(CN2C(=O)/C(=C(\c3ccccc3)c3ccc(Cl)cc3)c3ccccc32)c1,1.09,1.03
O=c1c(O)c(-c2ccccc2O)oc2cc(O)cc(O)c12,0.983,0.996
O=c1c(O)c(-c2ccccc2)oc2cc(O)ccc12,1.13,1.18
O=C(/C=C/c1ccccc1)c1ccc(O[C@@H]2O[C@H](CO)[C@@H](O)[C@H](O)[C@H]2O)cc1O,1.21,1.27
CC1=C(/C=C/C(C)=C/C=C/C(C)=C\CO)C(C)(C)CCC1,1.08,1.03
CC(=O)Nc1ncc([N+](=O)[O-])s1,1.33 and 1.09,0.865 and 1.09
CCN(CC)CCNC(=O)c1cc(S(C)(=O)=O)ccc1OC,0.984,0.88
CN1C(=O)C(Cc2c[nH]c3ccccc23)NC1=S (stereo not drawn),1.15,1.36
CC(Nc1ccc(-c2nn[nH]n2)cc1)C(=O)O (racemic),0.971,0.96
NC(=O)[C@@H]1CC[C@H](c2ccc(OCc3ccccc3F)cc2)N1,0.937,1.12
CC1(C)C=Cc2cc3ccc(=O)oc3cc2O1,1.26,1.48
C=CCn1c(=O)c2c(nc(-c3ccccc3)n2C)n(C)c1=O,0.98,0.951
CC(=O)c1ccc2c(c1)C1C=CCC1C(c1cc3c(cc1Br)OCO3)N2 (stereo not drawn),1.02,0.942
CN(C/C=C/c1ccccc1)Cc1cccc2ccccc12,0.5,0.535
COc1ccccc1O,0.97,0.878
COc1cc(/C=C/C(=O)O)cc(OC)c1OC,0.994,0.955

# — the supplement of paper PMC9334596
